SMILES strings stand for the structures. In all, about 360,000 compounds went through this assay and about 3,000 (0.83%) were called active. No stated cut-off is given here; in the data, active means inhibition above about 50%; inactive means the rest. What follows is part of a selection rich in actives, with near analogues and random picks from the rest.

DNA (cytosine-5)-methyltransferase 1 (Homo sapiens), sequence (P26358 504-1616 limits assumed): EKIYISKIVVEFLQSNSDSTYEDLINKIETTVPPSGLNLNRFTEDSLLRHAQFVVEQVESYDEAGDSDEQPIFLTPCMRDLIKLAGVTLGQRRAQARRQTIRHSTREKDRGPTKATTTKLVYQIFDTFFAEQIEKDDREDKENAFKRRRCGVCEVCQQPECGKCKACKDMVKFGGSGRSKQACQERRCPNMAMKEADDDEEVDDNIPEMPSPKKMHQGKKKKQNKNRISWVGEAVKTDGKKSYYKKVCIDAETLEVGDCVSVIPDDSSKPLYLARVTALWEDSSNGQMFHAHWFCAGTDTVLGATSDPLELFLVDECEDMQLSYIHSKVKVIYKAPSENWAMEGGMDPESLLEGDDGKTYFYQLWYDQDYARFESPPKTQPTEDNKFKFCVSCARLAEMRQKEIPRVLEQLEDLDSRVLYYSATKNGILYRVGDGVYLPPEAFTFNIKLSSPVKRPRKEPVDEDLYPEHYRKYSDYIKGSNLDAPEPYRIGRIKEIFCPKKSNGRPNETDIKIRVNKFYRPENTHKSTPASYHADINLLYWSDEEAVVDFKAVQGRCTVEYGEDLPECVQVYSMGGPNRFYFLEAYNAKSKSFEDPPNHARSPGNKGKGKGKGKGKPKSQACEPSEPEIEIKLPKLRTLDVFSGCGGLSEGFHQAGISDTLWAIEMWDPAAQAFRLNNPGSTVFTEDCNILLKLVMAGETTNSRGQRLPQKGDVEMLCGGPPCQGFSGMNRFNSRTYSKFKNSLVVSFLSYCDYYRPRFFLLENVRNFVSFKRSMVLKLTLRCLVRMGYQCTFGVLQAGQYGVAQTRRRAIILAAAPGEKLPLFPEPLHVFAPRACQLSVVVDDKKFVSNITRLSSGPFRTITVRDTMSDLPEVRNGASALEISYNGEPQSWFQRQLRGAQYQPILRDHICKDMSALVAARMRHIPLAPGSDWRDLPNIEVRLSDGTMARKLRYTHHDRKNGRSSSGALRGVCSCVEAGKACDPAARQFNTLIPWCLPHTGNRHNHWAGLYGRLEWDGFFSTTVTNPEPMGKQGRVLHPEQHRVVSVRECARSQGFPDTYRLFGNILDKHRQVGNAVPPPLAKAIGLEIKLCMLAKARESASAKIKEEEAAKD

The assay has as its target DNA (cytosine-5)-methyltransferase 1 (Homo sapiens) (UniProt P26358). The experiment in a line: human DNMT1 methyltransferase inhibitors, primary screen, biochemical, molecular beacon, fluorescence, HinP1I cleavage, uHTS (AID 588458). The conditions noted are these: at 10 µM, stronger effect = higher value.
Turning to `N#Cc1c(N2CCCCC2)nc(N)c2c(N)nc(SCC(=O)O)cc12`, the inhibition (reported as % activation of signal) was 52.1% (active). Next, `CN=C1C=C/C(=N/N=c2\ccn(O)cc2C)C=C1C`: -3.81% (inactive). The result for `CC(C)Oc1ccc(S(=O)(=O)N2CCOCC2)cc1NC(=O)C1CCCC1` reads 4.21% (inactive); that for `CC(C)(C)C(=O)N1CCC[C@@]1(CO)C(=O)O`, 5.81% (inactive). Turning to `CC1(C)C2CC=C(/C=N/NC(=O)c3ccc(Cl)cc3)C1C2` (configuration not stated), the inhibition (reported as % activation of signal) is 2.7% (inactive). The result for `C=CC[C@H](CC(=O)NCCO)C(=O)N[C@@H](COC(=O)[C@@H](CC=C)Cc1ccc(F)cc1)Cc1c[nH]c2ccccc12` reads -10.1% (inactive). Next, `C=CCn1c(=NC(=O)c2cccs2)sc2cc(NC(C)=O)ccc21`: 27% (inactive); `CCCCN(C)CCNC(=O)CSCc1ccc(C)cc1`: 1.5% (inactive). The result for `CC(C)(C)NC(=O)CSC(=Nc1ccccc1F)NC#N` reads 52.8% (active). In the case of `COc1ccc(Cl)cc1S(=O)(=O)Nc1cccc(C(=O)O)c1`, the inhibition (reported as % activation of signal) is -3.3% (inactive).

Turning to `CN(C)CCNC(=O)c1cccc(-c2cnc3c(NC=O)cc(-c4cccc(C(F)(F)F)c4)cn23)c1`, the inhibition (reported as % activation of signal) was -1.67% (inactive). Next, `O=C(NNC(=O)c1cc(-c2ccccc2Cl)nc2ccccc12)c1csc(N2CCOCC2)n1`: 1.75% (inactive).

On to `Cc1cc(C)c2cc(C#N)c(N3CCNCC3)nc2c1`, for which the inhibition (reported as % activation of signal) was 6.52% (inactive). As for `Cc1ccc(/C=C/C(=O)Nc2ccc([N+](=O)[O-])c(NC(=O)/C=C/c3ccc(C)o3)c2)o1`, the inhibition (reported as % activation of signal) is 86.1% (active).

Regarding `COc1cccc(NC(=O)CSc2nccn(-c3ccc4c(c3)OCCO4)c2=O)c1`, the inhibition (reported as % activation of signal) was 0.94% (inactive). The result for `Cc1ccc(-c2cc(C(=O)NCc3cn(C)nc3C)c3cc(Br)ccc3n2)cc1` reads 54.2% (active); that for `O=C(NC1CCCC1)C(NS(=O)(=O)c1ccc(Br)s1)c1ccccc1` (configuration not stated), 3.01% (inactive). Next, `CCOc1cc(C(=O)Nc2c(C)ccc3nsnc23)cc(OCC)c1OCC`: 1.78% (inactive); `CCOC(=O)c1c(NC(=O)CSc2nccc(=O)[nH]2)sc(C)c1C`: 0.32% (inactive).

Regarding `O=C(COc1ccc(/C=N/NC(=O)c2ccc(O)cc2)cc1)Nc1ccc([N+](=O)[O-])cc1`, the inhibition (reported as % activation of signal) was 54% (active). `O=C(COc1cccc2c1CCNC2=O)NC1CCCCC1`: the inhibition (reported as % activation of signal) was 0.71% (inactive). On to `O=C(NCc1ccncc1)c1ccc(NS(=O)(=O)c2cccc([N+](=O)[O-])c2)cc1`, for which the inhibition (reported as % activation of signal) is -0.75% (inactive). The result for `O=C(COC(=O)c1ccccc1O)NCc1ccco1` reads 50% (inactive); that for `COCCNC(=O)CSc1nc(N)c(NC(=O)c2ccco2)c(=O)[nH]1`, 4.39% (inactive); that for `O=C(c1ccc(CS(=O)Cc2ccccc2Cl)o1)N1CCN(c2ccccc2)CC1` (configuration not stated), 5.54% (inactive). For `CCOC(=O)C1=CCC(c2ccc(F)cc2)N(S(=O)(=O)c2ccc(C)cc2)C1` (configuration not stated), the inhibition (reported as % activation of signal) was 6.68% (inactive). As to `O=C(COC(=O)c1cccc(Br)c1)Nc1cccc2c1C(=O)c1ccccc1C2=O`, the inhibition (reported as % activation of signal) was 51% (active). `COc1ccc(NC(=O)C2C3C=CC(C3)C2C(=O)NCc2ccccn2)c(OC)c1` (configuration not stated): the inhibition (reported as % activation of signal) is 1.26% (inactive).

For the molecule `O=c1[nH]c(/C=C/c2cccc(Br)c2)nc2ccccc12`, the inhibition (reported as % activation of signal) is 53% (active). The result for `O=C(CN1C(=O)c2cccnc2Oc2ccc(Cl)cc21)NCCc1ccccc1` reads -0.09% (inactive); that for `CCOC(=O)c1c(C)[nH]c(C)c1C(=O)CSc1nc(N)cc(N)n1`, -17.2% (inactive). On to `COCCNC(=O)C1(C)CCCN(Cc2cccc(F)c2)C1` (configuration not stated), for which the inhibition (reported as % activation of signal) is -1.11% (inactive). With `CCOc1cc(CN2CCCC(CO)(Cc3ccc(F)cc3F)C2)ccc1OC` (configuration not stated), the inhibition (reported as % activation of signal) was 60.8% (active). Next, `CC1(C(=O)NCc2ccc(F)c(F)c2)Cc2c(-c3ccc4c(c3)OCO4)ccnc2O1` (configuration not stated): -0.89% (inactive); `Cc1csc(OCC(=O)Nc2ccc(C)c(C)c2)n1`: -0.47% (inactive); `CCOc1ccc(C(=O)Nc2cc(Cl)ccc2-n2cncn2)cc1OC`: 0.02% (inactive).

Consider `CCN(CC(=O)NCC(=O)Nc1cccc(C)c1C)Cc1ccccc1`, for which the inhibition (reported as % activation of signal) was 0.32% (inactive).

With `CC(C)(C)c1ccc(S(=O)(=O)N2CCN(C(=O)c3ccc4c(c3)C(=O)N(Cc3ccncc3)C4=O)CC2)cc1`, the inhibition (reported as % activation of signal) is -1.88% (inactive). With `O=C(c1ccc(Cl)cc1)n1cnc2ccccc21`, the inhibition (reported as % activation of signal) is 8.27% (inactive). Next, `CC(=O)c1ccc(Nc2nc(C(N)c3ccccc3)cs2)cc1` (configuration not stated): 80.3% (active); `OCC[C@H]1C[C@H](O)[C@@H](O)[C@]2(CCCCO2)O1`: 5.49% (inactive). `O=C(NC1(C(F)(F)F)NC(=O)N(Cc2cccnc2)C1=O)c1ccccc1Cl` (configuration not stated): the inhibition (reported as % activation of signal) was 5.41% (inactive). `CC1CCC(C(C)C)C(=O)/C1=C\c1ccc(NC(=O)CCC(=O)O)cc1` (configuration not stated): the inhibition (reported as % activation of signal) is 0.83% (inactive). As to `CCOC(=O)N1CCN(Cc2nc3c(c(=O)n(C)c(=O)n3C)n2Cc2ccccc2)CC1`, the inhibition (reported as % activation of signal) was 1.29% (inactive).

In the case of `NC(=O)C1CCCN(CC(=O)N2CCN(c3ccccc3)CC2)C1` (configuration not stated), the inhibition (reported as % activation of signal) is 1.67% (inactive). Turning to `O=C(c1ccco1)N1CCN(C(=O)C2CCCN(S(=O)(=O)c3cccc4nsnc34)C2)CC1` (configuration not stated), the inhibition (reported as % activation of signal) is 0.5% (inactive). In the case of `O=C(O)CSc1ccc(S(=O)(=O)N2CCCC2)cn1`, the inhibition (reported as % activation of signal) is -4.98% (inactive).

The record behind these values is PubChem BioAssay AID588458 (Sanford-Burnham Center for Chemical Genomics, 2011).
